HCMV antiviral: human cytomegalovirus inhibition; activity change, negative = inhibition, % at 57.5 µM; AID 1259415; HFF cells, HCMV-luciferase reporter, 72 h; active compounds read low; 4.5% of 410,000 active; in the data active means activity change below about -60%; inconclusive means no clear call, values can overlap the other calls; inactive means above about -39%; further: on the % scale 0 is the no-effect control and ±100 the full control effect
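Cell-based, HFFs, 1000 cells/well, 16 h 37C; cpds in DMSO + HCMV-luc, MOI 1 PFU/cell; 72 h 37C; OneGlo luminescence after 5 min RT; norm. to buffer vs Salinomycin 10uM.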
Cycloheximide cs: affects cycloheximide protein synthesis inhibition readout, counter-screen. 12% of 300,000 active. AID 2314. cell reporter, cycloheximide protein synthesis inhibition counterscreen. max response, %; in the data active means max response mostly above about 13%, no sharp cut-off; inactive means mostly below about 14%; further: read at 38.3 µM for the half of the compounds with a filed dose; 0% is about no effect
Shiga inhibitor: inhibitors of Shiga toxin in Vero cells; Vero cells, Shiga toxin protein synthesis inhibition reporter; inhibition, % at 38.7 µM; 9.2% of 290,000 active; AID 2315; in the data active means inhibition mostly above about 28%, no sharp cut-off; inactive means mostly below about 43%; further: 0% is about no effect
Pf growth 48h: P. falciparum growth inhibition at 48 hours (one generation). Potency, µM (titrated, usually from 28.7 µM), inactives show top-dose activity change, negative = inhibition, usual class: inhibitors. 5.9% of 310,000 active. P. falciparum luciferase growth in erythrocytes, 48 h; further: potency means the concentration at half of the fitted maximal effect; on the % scale 0 is the no-effect control and ±100 the full control effect
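Here the parasites carry a stable luciferase gene and grow inside erythrocytes in Albumax-based RPMI medium with compound for one erythrocytic cycle. Activity is scored as loss of luminescent signal.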
HCV inhibitor: blocks hepatitis C virus. Potency, µM (titrated, usually from 41.8 µM), without a hit: at the highest dose activity change, negative = inhibition, usual class: inhibitors. Huh7.5.1 HCVcc-Cre infection, luciferase reporter, 44 h. 3.4% of 340,000 active; further: potency means the concentration at half of the fitted maximal effect; on the % scale 0 is the no-effect control and ±100 the full control effect
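Reporter virus HCVcc-Cre (~0.5 moi) infects cells exposed to compound; seeding density 1,000 cells/well with 4 h settling beforehand. Luminescence, 15 sec read, taken 44 h post-infection following a 15 min RT substrate incubation.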
Pf growth 96h: inhibits malaria parasite growth, 96 h. P. falciparum luciferase reporter growth, 96 h. Potency, µM (highest dose often 28.7 µM), for the others: at the highest dose activity change, negative = inhibition, actives largely listed as inhibitors. 6.9% of 320,000 active. AID 504834; further: potency means the concentration at half of the fitted maximal effect; on the % scale 0 is the no-effect control and ±100 the full control effect
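Erythrocytes infected with luciferase-expressing P. falciparum were dispensed at 2% hematocrit and 0.05% parasitemia (final), then incubated with compounds 96 hours at 37 C in 5% CO2. Luminescence after detection reagent addition reported growth.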
* = called active by the depositor; ? = inconclusive; . = no result given. Only some compounds are listed: those with a hit (about 21% of all), similar ones and a draw of the others. Unless noted, the call rests on the fitted dose curve; in most records, active means well fitted inhibition curve with a large enough effect; inconclusive means small, poorly fitted or top-dose-only effect, or another doubt; inactive means no such curve, though single readings can be large or run the other way.

SMILES | HCMV antiviral | Cycloheximide cs | Shiga inhibitor | Pf growth 48h | HCV inhibitor | Pf growth 96h
O=S(=O)(Nc1cc(C(F)(F)F)ccc1N1CCOCC1)c1ccc2ccccc2c1 | ? | 0.9 | -21.6 | ? | 0.0% | 13.1µM*
COc1ccc(Cn2c(O)c(/C=N/NC(=O)c3ccncc3)c(=O)[nH]c2=O)cc1 | 1.5 | -3.0 | -6.1 | 13.0% | -2.4% | 18.8%
O=C(c1cc(-c2cccc(Cl)c2)on1)N1CCCC1 | 14.1 | 17.9* | 71.3* | 91.4% | -14.4% | 24.4%
CCOC(=O)C1CCCN(/C=C2\SC(=S)N(CC)C2=O)C1 (stereo unspecified) | -21.8 | 7.9* | 15.6 | -14.7% | -17.4% | -15.2%
CC(C)C[C@H]1CN=C(Nc2ccccc2)N1CCCC1CCCC1 | -70.0* | -3.0 | -1.7 | ? | ? | 11.7µM*
COc1ccc(OC)c(-c2cc(C(=O)NCc3cccs3)no2)c1 | 27.9 | -0.4 | 24.1 | ? | ? | ?
Cc1ccc(CNC(=O)c2c3c(nc4ccccc24)C(=O)N(C2CCCCC2)C3)cc1 | 15.1 | . | . | . | . | .
N/C(=N\OC(=O)c1cccc2ccccc12)c1ccc(Br)cc1 | 109.4 | 9.5 | 22.3 | ? | 13.9% | ?
CCC1NC(C(=O)O)Cc2c1[nH]c1ccccc21 (stereo unspecified) | 19.1 | . | . | -21.3% | -13.2% | 15.1%
CC(Oc1ccc(Cl)cc1)C(=O)Nc1cccc(S(=O)(=O)N2CCCC2)c1 (stereo unspecified) | -10.7 | . | . | . | . | .
CCN(c1ccc(NC(=O)CCc2nc3sc4c(c3c(=O)[nH]2)CCCC4)cc1)C(C)C | -33.6 | . | . | ? | ? | ?
COc1ccc(NC(=O)C2CCCN(c3c4c(nc5ncnn35)CCC4)C2)cc1 (stereo unspecified) | -37.1 | 5.4 | 7.1 | -19.7% | ? | 11.7µM*
Cn1c(=O)c(C(=O)NNC(=O)c2ccccc2Cl)c(O)c2ccccc21 | ? | 10.0 | 4.7 | 1.1% | 0.2% | 11.4%
CC(C)N1CCC2(CC1)Oc1ccc(Br)cc1C1CC(c3cccnc3)=NN12 (stereo unspecified) | 5.0 | 26.0* | 61.4* | ? | -8.1% | 13.1µM*
CN(CCc1ccccc1)C(=O)c1cc(COc2ccc(F)cc2Cl)on1 | -11.8 | 43.3* | 74.5* | 8.5% | 8.8% | ?
C=CCn1c(C)cc(/C([O-])=C(/C(=S)Nc2ccc(OC(F)F)cc2)[n+]2ccc(N(C)C)cc2)c1C | ? | 11.9 | 22.2 | ? | ? | 3.7µM*
COc1cc(C(=O)COC(=O)c2ccc([N+](=O)[O-])o2)cc(OC)c1OC | -25.6 | . | . | . | -19.8% | .
COc1cc2nc(NC(=O)c3ccc(S(=O)(=O)N4CCCC4)cc3)sc2cc1OC | -62.9* | . | . | . | . | .
CCOC(=O)CN1C(=O)N[C@@H](c2ccccc2)[C@H](C(C)=O)[C@H]1C | -102.6* | . | . | . | 17.2% | .
Cc1cccc(C(=O)N/N=C/c2ccc(OC3CSC3)cc2)c1 | 22.0 | 24.0* | 15.4 | ? | ? | 12.4%
Cc1ccc2cccc(NC(=S)NC(=O)c3ccccc3)c2n1 | 125.6 | 4.6 | 11.3 | ? | ? | 36.7%
FC(F)(F)c1cccc(-n2cc(-c3ccccc3)[nH]c2=S)c1 | -15.6 | 8.7 | 19.9 | 11.7µM* | ? | 133.6%
O=C(Cc1ccccc1)Nc1ccc(NC(=S)NC(=O)c2ccccc2)cc1 | 18.0 | -2.7 | 20.0 | -10.9% | ? | ?
Cc1ccc(OCC(=O)Nc2ccncc2)cc1C | -6.6 | . | . | . | . | .
O=C(N/N=C/c1ccccc1)c1[nH]ncc1Br | -39.7 | 43.5* | 109.8* | 147.5% | 11.8% | -6.8%
Cc1sc2ncnc(N3CCC(C(=O)Nc4ccc(C#N)c(Cl)c4)CC3)c2c1C | -32.6 | . | . | ? | -10.7% | 11.7µM*
O=c1c2c(nc3c(-c4ccccc4)c[nH]n13)CCC2 | -16.2 | -2.7 | 8.3 | 51.4% | ? | 87.8%
